# Publication PMC6602471
# In all, about 1,300 sequences were measured (“log fluorescence intensity”: median about 8.3, highest 2% from about 12 on). The sample holds the highest values, similar sequences and a random draw of the others, so the mix is not that of the screen.
# Molecular target: T1, ETS1 (Homo sapiens, UniProt P14921 1-441)
# T1 sequence: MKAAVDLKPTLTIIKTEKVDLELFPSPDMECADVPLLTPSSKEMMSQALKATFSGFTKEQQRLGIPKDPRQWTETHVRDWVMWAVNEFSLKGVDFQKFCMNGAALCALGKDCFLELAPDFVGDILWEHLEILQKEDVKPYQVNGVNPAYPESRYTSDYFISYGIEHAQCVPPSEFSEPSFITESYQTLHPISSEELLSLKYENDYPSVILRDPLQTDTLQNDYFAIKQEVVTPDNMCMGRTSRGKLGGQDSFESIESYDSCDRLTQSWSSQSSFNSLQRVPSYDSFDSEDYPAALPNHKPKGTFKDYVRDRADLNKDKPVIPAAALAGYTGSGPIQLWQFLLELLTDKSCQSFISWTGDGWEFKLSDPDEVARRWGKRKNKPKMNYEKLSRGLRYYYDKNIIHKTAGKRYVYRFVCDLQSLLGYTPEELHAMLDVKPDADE
# Test: custom PBM; custom protein-binding microarray; buffer, salt, pH and temperature not stated; high values mean tight binding
# Settings: dsDNA, one strand shown
row,Sequence,binding signal
1,CGGAAGTGTCGTAAATGTCGGATATCCGGTTCTTCTGTCTTGATTCGCTTGACGCTGCTG,11.9 log fluorescence intensity
2,TAAAGGGAAGACGGTTGTGGTAGTTCCGGGTATTACGTCTTGATTCGCTTGACGCTGCTG,8.47 log fluorescence intensity
3,GGAAAAAGGCCAAGGGTAACACCGGAAGTGGGCTTAGTCTTGATTCGCTTGACGCTGCTG,12 log fluorescence intensity
4,GCTGCTGCGGTGTATACCCCACCGGATGTGACCCCGGTCTTGATTCGCTTGACGCTGCTG,10.1 log fluorescence intensity
5,GCTGCTGCGGTGCATACCCCACCAGATGTGACCCCGGTCTTGATTCGCTTGACGCTGCTG,8.36 log fluorescence intensity
6,CGAAAAAGGCCCAGGGTAACACCGGAAGTGGGCTTAGTCTTGATTCGCTTGACGCTGCTG,12 log fluorescence intensity
7,CAGCATAGGACTTCTTCCCTGAAGCAATTGATAACCGTCTTGATTCGCTTGACGCTGCTG,8.39 log fluorescence intensity
8,GAAAGGGAAGACGGTTGTGGTAGTTCCGGGTATTAAGTCTTGATTCGCTTGACGCTGCTG,8.75 log fluorescence intensity
9,TACTGACTTATATATGCGAGTGCACATGAATAGACCGTCTTGATTCGCTTGACGCTGCTG,8.33 log fluorescence intensity
10,TCCGGCTACCAGCTTCACCCACTTCAGGCCTTGTAGGTCTTGATTCGCTTGACGCTGCTG,8.4 log fluorescence intensity
11,GGAAAAAGGCTCAGGGTAACACCGGAAGTGGGCTTAGTCTTGATTCGCTTGACGCTGCTG,11.8 log fluorescence intensity
12,TAAAGGTAAGACGGTTGTGGTAGTTCCGGGTATTAAGTCTTGATTCGCTTGACGCTGCTG,8.54 log fluorescence intensity
13,GGAAAAAGGCCCAGGGTAACACCGGAAGTGGGTTTAGTCTTGATTCGCTTGACGCTGCTG,12 log fluorescence intensity
14,CGGAAGTGTCGTAAACGTCGGATGTCCGGTTCTTCTGTCTTGATTCGCTTGACGCTGCTG,9.65 log fluorescence intensity
15,GGAAAAAGGCCTAGGGTAACACCGGAAGTGGGCTTAGTCTTGATTCGCTTGACGCTGCTG,12.1 log fluorescence intensity
16,GATTAATTTCTGCCCTTATTCGCACGTGCAATAACAGTCTTGATTCGCTTGACGCTGCTG,8.3 log fluorescence intensity
17,GCAAAAAGGCCCAGGGTAACACCGGAAGTGGGCTTAGTCTTGATTCGCTTGACGCTGCTG,11.9 log fluorescence intensity
18,GGAAACAGGCCCAGGGTAACACCGGAAGTGGGCTTAGTCTTGATTCGCTTGACGCTGCTG,11.8 log fluorescence intensity
19,CGGAAGTGTCGTAAACGTCTGATATCCGGTTCTTCTGTCTTGATTCGCTTGACGCTGCTG,11.8 log fluorescence intensity
20,TCCTGCTACCAGCTCCACCCACTTCAGGCCTTGTAGGTCTTGATTCGCTTGACGCTGCTG,8.42 log fluorescence intensity
21,TAAAGGGAAGACGGTTCTGGTAGTTCCGGGTATTAAGTCTTGATTCGCTTGACGCTGCTG,8.63 log fluorescence intensity
22,GCTGCTGCGGTGCATACCCCACCGGATGTGACCGCGGTCTTGATTCGCTTGACGCTGCTG,10.5 log fluorescence intensity
23,GCTGCTGCGGTGCATACCCCAGCGGATGTGACCCCGGTCTTGATTCGCTTGACGCTGCTG,8.5 log fluorescence intensity
24,CTGGGACTTGACCCGACTCTGCCACGTGGGTCGTTTGTCTTGATTCGCTTGACGCTGCTG,8.49 log fluorescence intensity

row,Sequence,binding signal
1,TAAAGGGAAGACGGTTGTGGTAGTTCCGGGTATTAGGTCTTGATTCGCTTGACGCTGCTG,8.47 log fluorescence intensity
2,CGGAAGTGTCGTAAACGTCGGATATCCAGTTCTTCTGTCTTGATTCGCTTGACGCTGCTG,8.64 log fluorescence intensity
3,CGGAATTGTCGTAAACGTCGGATATCCGGTTCTTCTGTCTTGATTCGCTTGACGCTGCTG,12.2 log fluorescence intensity
4,GGAAATAGGCCCAGGGTAACACCGGAAGTGGGCTTAGTCTTGATTCGCTTGACGCTGCTG,12 log fluorescence intensity
5,CGGAAGTGTCGTAAACGCCGGATATCCGGTTCTTCTGTCTTGATTCGCTTGACGCTGCTG,13.1 log fluorescence intensity
6,GGAAAAAAGCCCAGGGTAACACCGGAAGTGGGCTTAGTCTTGATTCGCTTGACGCTGCTG,12.1 log fluorescence intensity
7,GCTGCTGCGCTGCATACCCCACCGGATGTGACCCCGGTCTTGATTCGCTTGACGCTGCTG,10.1 log fluorescence intensity
8,CGGAAGTGTCGTAAACGTCGGATCTCCGGTTCTTCTGTCTTGATTCGCTTGACGCTGCTG,8.47 log fluorescence intensity
9,TAAAGGGAAGACGGCTGTGGTAGTTCCGGGTATTAAGTCTTGATTCGCTTGACGCTGCTG,8.35 log fluorescence intensity
10,GCGGCTGCGGTGCATACCCCACCGGATGTGACCCCGGTCTTGATTCGCTTGACGCTGCTG,10 log fluorescence intensity
11,GATTAATTCCTGCCCTTATTCGCACGTGCCATAACAGTCTTGATTCGCTTGACGCTGCTG,10.3 log fluorescence intensity
12,CGGAAGTGTCGTAAACGTCGGATATCGGGTTCTTCTGTCTTGATTCGCTTGACGCTGCTG,8.65 log fluorescence intensity
13,CGGAAGTGTCGTAAGCGTCGGATATCCGGTTCTTCTGTCTTGATTCGCTTGACGCTGCTG,11.7 log fluorescence intensity
14,GGAAAAAGGCCCAGGGGAACACCGGAAGTGGGCTTAGTCTTGATTCGCTTGACGCTGCTG,12.1 log fluorescence intensity
15,CAGCATAGGACTTCTTCCCTGAAGCAATTGATAACGGTCTTGATTCGCTTGACGCTGCTG,8.34 log fluorescence intensity
16,GGAAAAAGGCACAGGGTAACACCGGAAGTGGGCTTAGTCTTGATTCGCTTGACGCTGCTG,12.1 log fluorescence intensity
17,CGGAAGTGTCGTAAACGTCGGAGATCCGGTTCTTCTGTCTTGATTCGCTTGACGCTGCTG,8.83 log fluorescence intensity
18,TAAAGGGAAGACTGTTGTGGTAGTTCCGGGTATTAAGTCTTGATTCGCTTGACGCTGCTG,8.36 log fluorescence intensity
19,CGGAAGTGTCGTAAACGGCGGATATCCGGTTCTTCTGTCTTGATTCGCTTGACGCTGCTG,12.4 log fluorescence intensity
20,CACAATTTTTATAGTAATGTAGCACGCGTAACTCCTGTCTTGATTCGCTTGACGCTGCTG,8.41 log fluorescence intensity
21,GGTAAAAGGCCCAGGGTAACACCGGAAGTGGGCTTAGTCTTGATTCGCTTGACGCTGCTG,11.9 log fluorescence intensity
22,TCCGGCTACCACCTCCACCCACTTCAGGCCTTGTAGGTCTTGATTCGCTTGACGCTGCTG,8.32 log fluorescence intensity
23,CAGCATAGGACTTCTTCCCTGAACCAATTGATAACCGTCTTGATTCGCTTGACGCTGCTG,8.33 log fluorescence intensity
24,TCCGGCTACCAGCTGCACCCACTTCAGGCCTTGTAGGTCTTGATTCGCTTGACGCTGCTG,8.44 log fluorescence intensity

row,Sequence,binding signal
1,TACTGACTTATATATGCGAATGCACATCAATAGACCGTCTTGATTCGCTTGACGCTGCTG,8.32 log fluorescence intensity
2,GCTGCTGCGGTGCATACCCCCCCGGATGTGACCCCGGTCTTGATTCGCTTGACGCTGCTG,8.71 log fluorescence intensity
3,GGAAAAAGGCCCAGGGTAACGCCGGAAGTGGGCTTAGTCTTGATTCGCTTGACGCTGCTG,10.7 log fluorescence intensity
4,GGAAAACGGCCCAGGGTAACACCGGAAGTGGGCTTAGTCTTGATTCGCTTGACGCTGCTG,12 log fluorescence intensity
5,GGAAAAAGGCCCAAGGTAACACCGGAAGTGGGCTTAGTCTTGATTCGCTTGACGCTGCTG,12.1 log fluorescence intensity
6,TCCGGCTACCAGCTCCACCCACTTCAGGCCTTATAGGTCTTGATTCGCTTGACGCTGCTG,8.46 log fluorescence intensity
7,GGAAAAAGGCCCAGTGTAACACCGGAAGTGGGCTTAGTCTTGATTCGCTTGACGCTGCTG,12 log fluorescence intensity
8,CCTGCTGCGGTGCATACCCCACCGGATGTGACCCCGGTCTTGATTCGCTTGACGCTGCTG,10.4 log fluorescence intensity
9,GGAAAAAGGGCCAGGGTAACACCGGAAGTGGGCTTAGTCTTGATTCGCTTGACGCTGCTG,12 log fluorescence intensity
10,GGGAAAAGGCCCAGGGTAACACCGGAAGTGGGCTTAGTCTTGATTCGCTTGACGCTGCTG,11.9 log fluorescence intensity
11,CGGAAGTGTCGTAAACGTCGGATATCCGGCTCTTCTGTCTTGATTCGCTTGACGCTGCTG,10.7 log fluorescence intensity
12,GATTAATTTCCGCCCTTATTCGCACGTGCCATAACAGTCTTGATTCGCTTGACGCTGCTG,13.9 log fluorescence intensity
13,TAAAGGGAAGACGGTTGTGGTAGTTCCGGGTATCAAGTCTTGATTCGCTTGACGCTGCTG,8.76 log fluorescence intensity
14,GGAAAAAGGCCCAGGGCAACACCGGAAGTGGGCTTAGTCTTGATTCGCTTGACGCTGCTG,12.2 log fluorescence intensity
15,GAGCATAGGACTTCTTCCCTGAAGCAATTGATAACCGTCTTGATTCGCTTGACGCTGCTG,8.32 log fluorescence intensity
16,TGTCGGGTAAGGGCATGTAGATCACGTGAATGAAAAGTCTTGATTCGCTTGACGCTGCTG,8.41 log fluorescence intensity
17,GCTGCTGCGGTGCATACCCCACCGGATGTGACCCAGGTCTTGATTCGCTTGACGCTGCTG,10.3 log fluorescence intensity
18,TAAAGGGAAGACGGTTGTGGTAGTTCCGGGCATTAAGTCTTGATTCGCTTGACGCTGCTG,8.59 log fluorescence intensity
19,CAGAATAGGACTTCTTCCCTGAAGCAATTGATAACCGTCTTGATTCGCTTGACGCTGCTG,8.33 log fluorescence intensity
20,TGTCGGGTAAGGGAATATAGATCACGTGAATGAAAAGTCTTGATTCGCTTGACGCTGCTG,8.36 log fluorescence intensity
21,TGTCGGGTAAGGGAATGTAGATCACTTGAATGAAAAGTCTTGATTCGCTTGACGCTGCTG,8.32 log fluorescence intensity
22,GCTGCTGCGGTGCATACCCCACCGGATGTGTCCCCGGTCTTGATTCGCTTGACGCTGCTG,9.62 log fluorescence intensity
23,TAAACGGAAGACGGTTGTGGTAGTTCCGGGTATTAAGTCTTGATTCGCTTGACGCTGCTG,10.1 log fluorescence intensity
